Data taken from PubChem BioAssay.
“And” between values parts separate entries of the source, which are not always exact repeats. Equal entries are not always repeated. The source made the active and inactive calls. Cut-off read from the data, not from the text of the source, unless noted: active = parasite load remaining mostly below about 12% (no sharp cut-off); inactive = mostly above about 10%.

Legend:
[1] = liver-stage malaria parasite growth inhibition, primary screen, cell-based, HepG2, luciferase luminescence, HepG2 viability (AID 624349);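 note: 100% = mean of DMSO negative control wells on the same plate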; conditions: P. berghei liver stage in HepG2, luciferase luminescence, concentration not given here; parasite load remaining: stronger effect = lower value; viability: measured here: HepG2 viability without parasites
[2] = sensitizers of A549 cells to miR-34 induction, primary screen, imaging, A549 dox-inducible miR-34, nuclei and caspase counts (AID 1347080;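 active = compounds whose cell count with miR-34 switched on is under 0.7 times the count with it off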); conditions: A549 miR-34 inducible, Hoechst nuclei count, 48 h
[3] = hESC survival regulators, cell-based (AID 493140; call rule not given here;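 note: cells exposed to compounds for four days before counting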); conditions: human embryonic stem cell survival screen; stronger effect = higher value
[4] = inhibitors of Cryptococcus chitosan production, flow cytometry, Cibacron Brilliant Red staining (AID 1347148; call rule not given here;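 note: compound exposure lasted three days at 37 degrees C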); conditions: Cryptococcus neoformans chitosan, stronger effect = lower value; at 10 µM unless noted
[5] = stronger effect = lower value, cell number ratio, induced over uninduced
[6] = measured here: relative caspase fold change +Dox/-Dox
[7] = measured here: total cells with miR-34 induction, stronger effect = lower value
[8] = measured here: total cells without miR-34 induction

Row | SMILES | parasite load remaining [1] | viability [1] | fold change [2, 5] | fold change [2, 6] | cell count [2, 7] | cell count [2, 8] | survival [3] | fold change ([2]; stronger effect = lower value) | fold fluorescence [4]
1 | NCCC(O)C(=O)N[C@@H]1C[C@H](N)[C@@H](OC2O[C@H](CN)[C@@H](O)[C@H](O)[C@H]2N)[C@H](OC2O[C@H](CO)C(O)[C@H]2O)[C@H]1O (stereo partly drawn) | 106% (inactive) | 91% | 0.815 (inactive) | 1.54 | 7990 | 9800 |  |  | 
2 | CN(C)[C@@H]1C(=O)C(C(N)=O)=C(O)[C@@]2(O)C(=O)C3=C(O)c4c(O)ccc(Cl)c4[C@@](C)(O)C3C[C@@H]12 (stereo partly drawn) | 51% (inactive) | 46.7% | 0.828 (inactive) | 1.43 | 7670 | 9260 |  |  | 
3 | CO[C@H](C)C(O)(C(=O)OCC1=CCN2CC[C@H](O)[C@@H]12)C(C)C (stereo partly drawn) | 69.7% (inactive) | 101% | 0.879 (inactive) | 1.23 | 8290 | 9440 |  |  | 
4 | CC1=CC(=O)C2=C(C)C[C@H](O)[C@@H]3[C@H](OC(=O)[C@H]3C)[C@@H]12 | 98.5% (inactive) | 100% |  | 1.6 | 8050 | 9720 | 7.92 (inactive) | 0.829 (inactive) | 
5 | CN1[C@@H]2CC(=O)C[C@H]1[C@H](O)C2 | 87.8% (inactive) | 81.1% | 0.914 (inactive) | 0.592 | 8350 | 9140 |  |  | 
6 | CC(Cc1ccccc1)NCCC(c1ccccc1)c1ccccc1 (stereo not drawn) (tested in a mixture with another compound) | 65.1% (inactive) | 77.8% |  | 1.52 | 5460 | 6790 |  | 0.804 (inactive) | 
7 | CCN1C[C@]2(C)CC[C@H](OC)[C@@]34C1[C@]1(OCO[C@@]15C[C@H](OC)[C@H]1C[C@]3(O)[C@@H]5[C@H]1OC)[C@@H](OC(C)=O)[C@H]24 | 91.7% (inactive) | 96.9% | 0.951 (inactive) | 0.675 | 10000 | 10500 |  |  | 
8 | C=C1[C@@H](O)C2O[C@@]3(CCC2O[C@@H]1C(O)C[C@H](C)C1O[C@@]2(CCCCO2)CC[C@H]1C)CC[C@@H](/C=C/[C@@H](C)[C@@H]1CC(C)=C[C@@]2(O[C@H](C[C@@](C)(O)C(=O)O)CCC2O)O1)O3 (stereo partly drawn) |  |  |  |  |  |  |  |  | 14.3 [at 6.2 µM] (inactive)
9 | CN1C2CCCC1CC(=O)C2 | 169% (inactive) and 77.1% (inactive) | 110% and 77.5% | 0.891 (inactive) | 1.28 | 9180 | 10300 | 10.2 (inactive) |  | 
10 | C[N+]1=Cc2cc3c(cc2CC1)OCO3 | 30.1% (inactive) | 46.5% | 0.917 (inactive) | 1.08 | 9060 | 9880 |  |  | 
11 | C=C(C)[C@@H]1O[C@@H]2CC[C@]3(C)[C@](O)(CC[C@@H]4[C@H]5OC(C)(C)[C@@H]6C[C@H]7C(=C)Cc8c(Cl)cc9[nH]c(c5c9c8[C@]76O)[C@]43C)[C@@]23O[C@H]3[C@@H]1O |  |  |  |  |  |  |  |  | 6.21 [at 78.8 µM] (inactive)
